From PubChem
CFTR F508del cor: F508del CFTR correction, initial screen, CFBE line, single point | activity (quench increase), % at 7.58 µM | CFBE cells, YFP halide quenching; stimulated with forskolin plus potentiator P3; % fluorescence drop versus neutral controls | 350,000 tested, 0.36% active;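 active = mean added fluorescence quench of at least 8% versus neutral control, with both replicates also reaching 8%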;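 note: cells transiently co-express mutant CFTR-F508del with the halide-sensitive YFP; corrector assay measuring rescue of mutant channel to the surface after 24 h compound exposure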
CendR NRP1 mod: modulators of CendR peptide binding to NRP-1, primary screen, biochemical, fluorescence polarization, uHTS; Neuropilin-1 (Homo sapiens), O14786; inhibition, % at 25 µM; FAM-RPARPAR peptide binding to NRP-1; 360,000 tested, 0.85% active;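 active = inhibition or corrected inhibition above about 18%, plus a signal ratio from 0.5 to 1.5, limit read from the data, passing the limit was not always enough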
Target sequence (O14786 whole entry, looked up): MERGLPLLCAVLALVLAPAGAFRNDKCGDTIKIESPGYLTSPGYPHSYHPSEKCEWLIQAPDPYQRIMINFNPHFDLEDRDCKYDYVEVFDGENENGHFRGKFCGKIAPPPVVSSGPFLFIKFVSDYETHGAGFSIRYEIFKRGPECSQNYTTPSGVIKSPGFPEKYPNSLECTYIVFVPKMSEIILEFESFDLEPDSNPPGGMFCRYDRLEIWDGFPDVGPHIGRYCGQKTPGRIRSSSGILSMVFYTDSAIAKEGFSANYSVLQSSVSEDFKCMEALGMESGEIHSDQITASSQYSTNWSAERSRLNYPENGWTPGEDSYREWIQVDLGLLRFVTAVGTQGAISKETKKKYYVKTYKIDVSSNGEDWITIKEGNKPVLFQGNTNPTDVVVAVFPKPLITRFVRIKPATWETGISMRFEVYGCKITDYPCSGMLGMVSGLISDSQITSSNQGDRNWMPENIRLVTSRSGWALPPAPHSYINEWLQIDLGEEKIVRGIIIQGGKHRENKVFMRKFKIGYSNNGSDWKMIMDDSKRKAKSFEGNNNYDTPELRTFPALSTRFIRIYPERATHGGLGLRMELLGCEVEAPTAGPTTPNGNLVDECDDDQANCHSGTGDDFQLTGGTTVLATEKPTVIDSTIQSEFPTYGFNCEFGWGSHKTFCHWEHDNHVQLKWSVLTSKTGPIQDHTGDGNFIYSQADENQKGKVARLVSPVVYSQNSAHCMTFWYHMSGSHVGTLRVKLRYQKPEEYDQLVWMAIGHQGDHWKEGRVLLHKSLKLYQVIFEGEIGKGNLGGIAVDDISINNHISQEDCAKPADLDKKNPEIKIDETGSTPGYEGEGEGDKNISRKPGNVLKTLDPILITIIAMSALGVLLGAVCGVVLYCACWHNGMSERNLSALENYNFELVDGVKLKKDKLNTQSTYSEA
ATG4B inh: ATG4B protease inhibitors, primary screen, biochemical, fluorescence, uHTS | Cysteine protease ATG4B (Homo sapiens), Q9Y4P1 | ATG4B cleavage of LC3-PLA2, NBD-HPC fluorescence, 1 h | inhibition, % at 8.33 µM | 340,000 tested, 0.51% active | AID 504462, 2011; in the data active = inhibition above about 40%
MPTP inh: mitochondrial permeability transition pore inhibitors, primary screen, biochemical, isolated mouse mitochondria, absorbance | Ca2+ swelling absorbance, 30 min | inhibition, % at 10 µM | 360,000 tested, 1.4% active | AID 602449, 2012;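 active = inhibition of 50% or more, scaled per plate between neutral and stimulator controls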
SKN-1 block: suppressors of acrylamide-induced Pgst-4::GFP reporter in worms, primary screen, SKN-1 inhibitor project, whole organism, uHTS, GFP/RFP fluorescence ratio, strain VP596. C. elegans VP596 Pgst-4::GFP/RFP ratio, 24 h. inhibition, % at 21.8 µM. 360,000 tested, 0.49% active;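 active = interference check ratio from 0.5 to 1.5 plus GFP to RFP signal ratio inhibition reaching or exceeding a fixed threshold, cut at about 30% in these data, passing the limit was not always enough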
Each line names hits and unclear results; the compound was inactive in the other large screens. An excerpt weighted towards active compounds, which were near 2.7% of everything screened.

CN1C(=O)c2cc(NC(=O)c3ccc(F)cc3)ccc2OC[C@@H]2O[C@H](CC(=O)NCC3CC3)CC[C@H]21	none (no result: CendR NRP1 mod, ATG4B inh, MPTP inh, SKN-1 block)
CN(c1cccc(Cl)c1)S(=O)(=O)c1cccc(C(=O)NCc2ccncc2)c1	CendR NRP1 mod 24.0
Cc1ccc(-c2csc(NC(=O)c3ccc(C)o3)n2)cc1	none (no result: CFTR F508del cor)
O=C(CN1C(=O)NC(Cc2ccccc2)C1=O)Nc1ccc(OC(F)(F)F)cc1 (stereo not drawn)	CendR NRP1 mod 34
CNC[C@H]1Oc2c(N)cccc2C(=O)N([C@H](C)CO)C[C@@H]1C	none (no result: CendR NRP1 mod, ATG4B inh, MPTP inh, SKN-1 block)
Cc1cc(C)c(OCCOCCN2CCNCC2)c(C)c1	SKN-1 block 39 (no result: CFTR F508del cor)
CO[C@H]1CN(C)C(=O)c2cc(NC(C)=O)ccc2OC[C@H](C)N(C(=O)c2ccncc2)C[C@H]1C	CFTR F508del cor 8.4 (no result: CendR NRP1 mod, ATG4B inh, MPTP inh, SKN-1 block)
C[C@H](CO)N1C[C@H](C)[C@@H](CN(C)S(=O)(=O)c2cn(C)cn2)Oc2ncc(C#CCN(C)C)cc2C1=O	none (no result: CendR NRP1 mod, ATG4B inh, MPTP inh, SKN-1 block)
COc1ccc(NC(=O)c2cc(S(=O)(=O)Nc3ccc(OC)cc3)cs2)cc1	none
O=C(c1ccc(F)cc1)N1CCN(c2ccccn2)CC1	none
Cc1ccc(C(C#N)c2ccc(C(=O)c3ccc(F)cc3)cc2)cc1 (stereo not drawn)	CendR NRP1 mod 33 (no result: CFTR F508del cor)
N#C/C(=C\c1ccc(OC(=O)c2ccc(Cl)s2)cc1)c1nc2ccccc2[nH]1	CendR NRP1 mod 39 (no result: CFTR F508del cor)
CCN(CC(=O)Nc1ccc(NC(C)=O)cc1)C(=O)c1ccc(N2CCC(C)CC2)c([N+](=O)[O-])c1	CFTR F508del cor 41.0
O=C(NCc1ccco1)c1sc2cc(F)ccc2c1Cl	SKN-1 block 37 (no result: CFTR F508del cor)
CCC1=Nc2cc(C(=O)NCc3ccco3)ccc2Sc2ccc(C)cc21	ATG4B inh 51 (no result: CFTR F508del cor)
O=C(CSc1nc2nn(-c3ccccc3)c(=O)c-2c2n1CCCCC2)Nc1ccc(OC(F)F)cc1	CFTR F508del cor 8.1
COCCN1C=C2C(=O)C(C)(OC(=O)CCC(=O)OC)C(=O)C=C2C=C1C1CC1 (stereo not drawn)	CendR NRP1 mod 29.3 (no result: CFTR F508del cor)
Cc1oc(-c2ccc(Cl)cc2)cc1C(=O)O	CendR NRP1 mod 44
Cc1ccc2c(c1)Sc1c(ccc3ccccc13)N2	CendR NRP1 mod 48
COc1ccc(NC(=O)COC(=O)c2cc(C)oc2C)cc1OC	none
O=C1C(C=NCCN2CCOCC2)=C(O)c2ccccc21	CendR NRP1 mod 27.2 (no result: CFTR F508del cor)
CC/C(=C1/C(=O)CC(C)(C)C(C(=O)OC)C1=O)N1CCCC1 (stereo not drawn)	CendR NRP1 mod 35 (no result: CFTR F508del cor)
O=[N+]([O-])c1cccc(-c2nc(NCc3ccccc3)c3ccccc3n2)c1	none (no result: CFTR F508del cor)
CO[C@H]1CN(C)C(=O)c2cc(NS(C)(=O)=O)ccc2OC[C@@H](C)N(Cc2ccccn2)C[C@H]1C	none (no result: CendR NRP1 mod, ATG4B inh, MPTP inh, SKN-1 block)
CC1CCN(CC(=O)Nc2ccccc2C(=O)c2ccccc2)CC1	none
C[C@H](CO)N1C[C@H](C)[C@@H](CN(C)Cc2ccccc2)Oc2ncc(-c3cccc(C#N)c3)cc2C1=O	none (no result: CendR NRP1 mod, ATG4B inh, MPTP inh, SKN-1 block)
CC(C)CCn1c(N2CCCC2)nc2c1c(=O)[nH]c(=O)n2C	CendR NRP1 mod 24
O=C(Nc1ccc(F)cc1)c1cc(S(=O)(=O)Nc2ccc(F)cc2)cs1	CendR NRP1 mod 26 (no result: CFTR F508del cor)
COc1cc(OC)cc(C(=O)NC(=S)Nc2ccc3oc(=O)ccc3c2)c1	CFTR F508del cor 9.6
COc1ccc(-n2nc(C(=O)NCC(=O)NC3CCCCC3)c3ccccc3c2=O)c(OC)c1	none
COc1ccc(-c2csc(C(O)c3ccc(F)c(F)c3)n2)cn1 (stereo not drawn)	CendR NRP1 mod 21.3 (no result: ATG4B inh)
CC(=O)Nc1ccc2c(c1Br)Cc1ccccc1-2	SKN-1 block 44
O=C(O)c1cccc(Nc2nc3ccccc3nc2NS(=O)(=O)c2cccs2)c1	none
N#C/C(=C\c1ccc(OC(=O)c2ccc(Br)s2)cc1)c1nc2ccccc2[nH]1	none (no result: CFTR F508del cor)
N/C(=N\OC(=O)c1ccc(Cl)cc1)c1cccnc1	SKN-1 block 29 (no result: CFTR F508del cor)
Cc1ccc(S(=O)(=O)N2[C@@H](c3ccc(Cl)cc3)C(C(=O)OC(C)(C)C)=CC[C@H]2c2ccc(Cl)c(Cl)c2)cc1	CendR NRP1 mod 30 (no result: ATG4B inh)
CCOC(=O)c1c(NC(=O)CSc2nnc(C)c(=O)[nH]2)sc2c1CCCC2	none (no result: CFTR F508del cor)
O=S(=O)(c1ccc(F)cc1)c1nc(-c2ccccc2)oc1N1CCOCC1	none
CCS(=O)(=O)N1CC(=O)N2[C@H](C1)[C@@H](c1ccc(C#CC3CCCCC3)cc1)[C@@H]2CO	none (no result: CendR NRP1 mod, ATG4B inh, MPTP inh, SKN-1 block)
Cc1noc(C)c1S(=O)(=O)N(C)C[C@@H]1Oc2ccc(NC(=O)Nc3ccc4c(c3)OCO4)cc2CC(=O)N([C@H](C)CO)C[C@H]1C	none (no result: CendR NRP1 mod, ATG4B inh, MPTP inh, SKN-1 block)
Cc1cc(C)cc(NC(=O)Cn2c(-c3ccccc3Cl)nc3ccccc32)c1	none (no result: CFTR F508del cor)
COc1cc(C(=O)OCCc2cc3ccccc3c(=O)o2)cc(OC)c1OC	CFTR F508del cor 11
C[C@H](CO)N1C[C@H](C)[C@H](CN(C)Cc2ccc(Oc3ccccc3)cc2)Oc2ccc(NC(=O)Nc3cccc4ccccc34)cc2C1=O	none (no result: CendR NRP1 mod, ATG4B inh, MPTP inh, SKN-1 block)
CN1C(=O)N(c2ccccc2)C(Nc2nncs2)C1(C)C (stereo not drawn)	SKN-1 block 38.3 (no result: CFTR F508del cor)
Cc1c(C)n(Cc2ccc(F)cc2)c2ccc(C(=O)N3CCN(c4ccccn4)CC3)cc12	SKN-1 block 58.7
C(=C\c1nnc(-c2cccs2)o1)/c1ccccc1	SKN-1 block 76.9
CCn1c(C)c(C)c2cc(C(=O)N3CCN(c4ccccc4)CC3)ccc21	SKN-1 block 46.2
O=C(O)C/C(=C\c1cccc(NC(=O)c2ccccc2Cl)c1)c1nc2ccccc2s1	none
C[C@H]1CCCCO[C@@H](CN(C)CC2CCCCC2)[C@@H](C)CN([C@@H](C)CO)C(=O)c2cc(NC(=O)CCC(F)(F)F)ccc2O1	none (no result: CendR NRP1 mod, ATG4B inh, MPTP inh, SKN-1 block)
C[C@@H]1CN([C@H](C)CO)C(=O)c2cccc(NC(=O)CCCCCC(=O)Nc3ccccc3N)c2O[C@H]1CN(C)S(C)(=O)=O	none (no result: CendR NRP1 mod, ATG4B inh, MPTP inh, SKN-1 block)
CCn1c(=O)c(CCC(=O)NCCN2CCOCC2)c(C)c2c(C)nn(-c3cccc(C)c3)c21	CendR NRP1 mod 28
COc1cccc(S(=O)(=O)Nc2ccc3c(c2)[C@H]2C[C@H](CC(=O)N[C@@H](C)c4ccccc4)O[C@@H](CO)[C@H]2O3)c1	none (no result: CendR NRP1 mod, ATG4B inh, MPTP inh, SKN-1 block)
COc1ccc(NC(=O)c2cccc(Oc3ccc([N+](=O)[O-])cc3Cl)c2)cc1	none
O=C(Oc1cccnc1)c1cccc(Cl)c1	none
CO[C@H]1CN(C)C(=O)c2cc(NC(=O)Nc3ccccc3)ccc2OC[C@@H](C)N(C(=O)CN(C)C)C[C@H]1C	none (no result: CendR NRP1 mod, ATG4B inh, MPTP inh, SKN-1 block)
Cc1ccccc1-c1nnc(-c2ccccc2C)o1	SKN-1 block 46 (no result: CFTR F508del cor)
CCOC(=O)c1c2c(n(Cc3ccccc3)c1C)C(=O)C(=O)c1ccccc1-2	CendR NRP1 mod 32.4
